# Assay outcomes: PubChem BioAssay, several laboratories
# E coli Lon inh – inhibits E. coli Lon protease; AID 602123; 360,000 compounds, 0.42% hits; P0A9M0; inhibition, % at 7.94 µM; purified E. coli Lon protease, fluorescence polarization; in the data active = inhibition above about 13%, passing the limit was not always enough;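 also: 0% = enzyme with probe and DMSO and 100% = no enzyme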
# BCLXL inh – blocks human Bcl-xL binding to Bim BH3 peptide; inhibition, % at 10.9 µM; GST-Bcl-xL / FITC-Bim BH3 peptide fluorescence polarization; 320,000 compounds, 0.7% hits; AID 2129; Q07817;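 active = inhibition above the mean of all tested compounds plus 3 SD, cutoff set per campaign, cut at about 30% in these data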;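 also: 0% = DMSO wells and 100% = unlabeled Bim-BH3 peptide competitor; inhibitors lower millipolarization by displacing the labeled peptide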
# EBV gp42 block – EBV gp42 inhibition; Q1HVG2; Fluorescence polarization binding assay, mP read-out; 220,000 compounds, 0.42% hits; inhibition, % (tested at 21.74 µM); in the data active = inhibition above about 50%
# MEX-5 binding – C. elegans MEX-5 TCR-2 RNA binding activity. Q9XUB2. MEX-5/FITC-TCR2 RNA binding, fluorescence polarization; stronger effect = lower value. activity score (negative = inhibition of binding), % at 10 µM. 300,000 compounds, 0.38% hits. AID 1832;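 active = inhibition past about -25% in most replicates, and total fluorescence under double the plate's negative control median, limit read from the data; inconclusive = replicates evenly split on the limit, or fluorescence at least double controls; inactive = too little inhibition in most replicates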;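 also: 0% = DMSO and -100% = 5 µM competing unlabeled TCR2 RNA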
# GLD-1 RNA inh – GLD-1-TGE RNA interaction inhibition (C. elegans). Q17339. purified GLD-1 + fluorescein TGE RNA, fluorescence polarization. inhibition, % at 5.96 µM. 320,000 compounds, 0.44% hits. AID 2280;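 active = percent inhibition above a per-plate cutoff, the plate mean of test compounds plus 3 SD, cut at about 30% in these data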;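 also: 0% = DMSO wells with GLD-1 and probe and 100% = wells lacking GLD-1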
# Target sequence (Q17339 whole entry, looked up): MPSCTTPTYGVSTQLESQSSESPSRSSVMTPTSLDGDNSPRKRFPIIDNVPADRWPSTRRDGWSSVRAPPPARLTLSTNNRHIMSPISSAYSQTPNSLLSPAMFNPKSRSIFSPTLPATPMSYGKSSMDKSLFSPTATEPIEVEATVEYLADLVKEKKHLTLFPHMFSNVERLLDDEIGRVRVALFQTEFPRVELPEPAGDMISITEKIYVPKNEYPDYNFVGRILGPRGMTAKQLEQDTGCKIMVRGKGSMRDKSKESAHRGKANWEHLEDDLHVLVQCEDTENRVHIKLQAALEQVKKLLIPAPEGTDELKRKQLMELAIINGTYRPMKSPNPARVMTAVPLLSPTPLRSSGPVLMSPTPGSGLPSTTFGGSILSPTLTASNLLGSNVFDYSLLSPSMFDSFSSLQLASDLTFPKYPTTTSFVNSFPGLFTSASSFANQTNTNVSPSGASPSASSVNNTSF
# E coli Lon conf – confirmation of E. coli Lon protease inhibitors; AID 602230; shares compounds with E coli Lon inh; purified E. coli Lon, fluorescence polarization; 1,400 compounds, 31% hits; inhibition, % at 7.94 µM; in the data active = inhibition above about 16%;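 also: 0% = enzyme with probe and DMSO and 100% = no enzyme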
# Numbers without * were called inactive; ? = inconclusive; . = no result given; + = active, no number. An excerpt weighted towards active compounds, which were near 1.3% of everything screened.
SMILES,E coli Lon inh,BCLXL inh,EBV gp42 block,MEX-5 binding,GLD-1 RNA inh,E coli Lon conf
COc1cc(COCC(O)CN2CCN(CCN3C(=O)c4cccc5cccc(c45)C3=O)CC2)cc(OC)c1OC (configuration not stated),18*,7,6,-16,3,17*
CCC1(c2ccccc2)NC(=O)N(CC(=O)Nc2ccc(OC)nc2)C1=O (configuration not stated),112*,167*,.,?,124*,105*
COc1ccccc1C(=O)NCCn1ccc2ccccc21,16*,1,-8,2,4,10
O=c1c(-c2cc3ccccc3o2)[n+]([O-])c2ccccc2n1OCc1ccccn1,20*,11,46,-4,28,8
COCCN(C(=O)C1=COCCO1)c1c(N)n(Cc2ccccc2)c(=O)[nH]c1=O,28*,9,.,-5,8,7
CCc1ccc(-c2cc(C)no2)cc1S(=O)(=O)N1CCN(c2cc(C)ccc2C)CC1,-2,4,.,2,-7,.
N#Cc1c(NCCCO)nc(-c2ccccc2)c2c1CCCC2,14*,3,-10,0,3,-3
CC1=NN(C(=S)Nc2ccccc2)C(c2ccccc2)C1 (configuration not stated),84*,0,-23,-3,4,9
O=C(CSCc1cc(=O)n2ccsc2n1)Nc1ccc(F)cc1,66*,2,.,-1,1,3
COc1ccc(C2CC(c3ccccc3)Nc3nc(NC(=O)c4cccs4)nn32)cc1 (configuration not stated),3,15,-2,5,-8,.
COc1cccc(CN2CCC2(C)C(=O)Nc2cccc(Oc3ccccc3)c2)c1F (configuration not stated),-17,.,.,.,.,.
CS(=O)(=O)Nc1cccc(C2=NN(C(=O)c3ccccc3Cl)C(c3ccccc3O)C2)c1 (configuration not stated),-9,1,12,0,8,.
NC(=O)CSc1cn(Cc2cccc(F)c2)c2ccccc12,26*,4,4,1,0,-9
O=C(NCCS(=O)(=O)N1CCN(c2ccccc2F)CC1)C1CC(=O)N(c2ccc(F)cc2)C1 (configuration not stated),75*,-1,.,-1,2,-8
O=C(Nc1ccccc1)c1ccc2nc(-c3ccco3)c(-c3ccco3)nc2c1,-11,27,-4,-1,12,.
COc1cc(NC(=O)c2ccc(-c3ccc(F)c(F)c3)c3ccoc23)cc(OC)c1OC,5,.,.,.,.,.
Cc1c(NC(=O)NC(=O)c2ccc(F)cc2)c(=O)n(-c2ccccc2)n1C,-2,0,-23,-3,2,.
O=C1CCC(C(=O)N2CCCC(C(=O)c3ccc4ccccc4c3)C2)=NN1 (configuration not stated),13*,4,.,4,2,-7
CCC1(c2ccccc2)NC(=O)N(CC(=O)Nc2cc(Cl)ccc2N2CCOCC2)C1=O (configuration not stated),17*,-15,.,1,0,-14
O=C(COC(=O)c1cc2ccccc2cc1O)NC1CCCCC1,26*,.,.,.,5,-25
NC(=O)c1cc2ccncc2c2ccccc12,-133,-2,-19,0,-7,.
Cc1cc(C(=O)COC(=O)c2cccc(O)c2)c(C)n1C1CC1,28*,-1,.,.,6,-34
CN(C)CCN(C(=O)c1ccc2ccccc2c1)c1nc2c(F)cccc2s1,2,5,.,-1,9,.
Cc1cc2cc(CNC(=O)Nc3ccc(Cl)c(Cl)c3)ccc2n1C,23*,7,-19,1,15,13
O=C1C(Br)=Cc2cccc3cccc1c23,68*,116*,116*,-10,83*,57*
SMILES,E coli Lon inh,BCLXL inh,EBV gp42 block,MEX-5 binding,GLD-1 RNA inh,E coli Lon conf
CC1(C)CC(=O)C(C(=S)Nc2ccccc2)=C(NC2CC(C)(C)NC(C)(C)C2)C1,59*,1,2,1,5,-1
CNC(=S)NNC(=O)c1ccccc1Br,7,6,-9,-2,8,.
Cc1ccc(S(=O)(=O)N2CCc3cc4c(cc3C2C)OCCCO4)cc1 (configuration not stated),18*,-2,.,1,8,2
O=C(N/N=C/c1ccccc1)C(=O)N/N=C/c1ccccc1,20*,3,.,-2,4,3
COc1ccccc1C(=O)NC(=O)CSc1nc(C)cs1,-19,3,.,0,10,.
COc1cccc(N/C=C/C(=O)c2ccc(C)cc2)c1,-13,-1,.,1,4,.
CCN(CC)c1nc(C(F)(F)F)nc2c1nnn2Cc1ccccc1,-5,2,.,0,3,.
